Shown is part of a subset that was picked to be rich in hits.
GIRK2 act – Activates human GIRK2-containing potassium channels; P48051; HEK293 GIRK2/NPY4 cells, thallium flux fluorescence; activation (% efficacy), % for hits at 37.5 µM; 34,000 tested, under 10 active;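 active means primary screen hit, no activity in plain HEK293 cells, and in GIRK2-only cells above 5% efficacy rising with concentration; inactive means the rest, including fluorescent compounds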;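 further: efficacy is normalized control-subtracted fluorescence 15 s after thallium addition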
Target sequence (P48051 whole entry, looked up): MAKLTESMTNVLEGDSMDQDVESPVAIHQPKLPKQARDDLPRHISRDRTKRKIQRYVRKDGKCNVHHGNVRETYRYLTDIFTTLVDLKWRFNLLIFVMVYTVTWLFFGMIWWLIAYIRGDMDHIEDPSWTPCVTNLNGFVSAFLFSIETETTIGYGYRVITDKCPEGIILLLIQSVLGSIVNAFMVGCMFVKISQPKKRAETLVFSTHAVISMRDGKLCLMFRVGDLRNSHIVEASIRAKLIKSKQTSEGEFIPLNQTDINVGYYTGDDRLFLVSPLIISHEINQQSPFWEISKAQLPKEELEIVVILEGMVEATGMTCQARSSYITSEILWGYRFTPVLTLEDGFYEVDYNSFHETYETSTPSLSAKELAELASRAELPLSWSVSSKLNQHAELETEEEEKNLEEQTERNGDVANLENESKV
AMPAR-TARP mod – modulates AMPAR-stargazin complexes; O88602+P19491; 3.5% of 40,000 active; HEK293 GluA2+stargazin, membrane potential dye (FDSS), glutamate EC50; hits were called plate by plate, in both directions; calls only at 30 µM; AID 1259245;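 active means any of four per-well response measures lying three or more SD from its plate-wide compound average, in either direction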
The depositor's hits bear a star; i = inactive; nt = not tested or not shown; + = active, no number; ! = not confirmed by another sample; [ ] = another dose, or the depositor's remark.

SMILES	GIRK2 act	AMPAR-TARP mod
Cc1c(O)ccc2cc(S(=O)(=O)c3ccc(F)cc3)c(=O)oc12	nt	+
Cc1nn(C(C)(C)C)c(OC(=O)c2c(F)cccc2Cl)c1S(=O)(=O)c1ccccc1	nt	i
Cc1ccc(CN2C(=O)N(c3ccc(C)c(Cl)c3)C3CS(=O)(=O)CC32)cc1 (centres undefined)	i	i
O=C(Nc1ccc(F)c(C(F)(F)F)c1)C1CCN(C(=O)NC2CC2)CC1	i	+
O=C(NCC1CCCO1)C1CC(=O)N(C2CCCCC2)C1 (centres undefined)	i	i
CCOC(=O)c1ccc2nc(NC(=O)c3ccn(C)n3)sc2c1	i	+
Cc1cc(C(=O)N2CCC3(CC2)OCCN3S(=O)(=O)c2cccs2)c(C)o1	i	+
Cn1c(=O)c2cc(C(=O)Nc3ccccc3F)sc2n(C)c1=O	i	+
Cn1c(N=Nc2c(O)[nH]c3ccccc23)nc2c1c(=O)n(Cc1ccccc1)c(=O)n2C	nt	i
Cc1ccccc1Cn1cc(C(=O)Nc2cccc([N+](=O)[O-])c2)ccc1=O	i	i
COc1ccc(C(=O)C2C(=O)N(c3ccccc3)N=C2C)c(OC)c1 (centres undefined)	i	+
COc1cccc(C(=O)Nc2cc3c4c(c2)CCN4C(=O)CC3)c1OC	i	i
Cc1nc(NCCNC(=O)Nc2ccc(Cl)c(C(F)(F)F)c2)cc(-n2cccn2)n1	i	+
CCOc1ccc(-c2ccc(OCCNS(=O)(=O)c3ccccc3)nn2)cc1	i	i
COc1cccc(NC(=O)C(C)Sc2nnnn2-c2ccc(C)cc2)c1 (centres undefined)	nt	i
O=C(c1cccs1)N1CCN(c2cc(N3CCCC3)ncn2)CC1	i	+
O=C(CSc1nc(-c2ccc(F)cc2)cc(C(F)(F)F)n1)N1CCCC1	nt	i
Cc1ccc(CNC(=O)C(=O)Nc2ccc3c(c2)N(C(=O)C(C)C)CCC3)cc1	i	i
CCN(CC)C(=O)Oc1ccc2c(=O)c(-c3ccc(OC)c(OC)c3)c(C)oc2c1	i	+
COc1ccccc1CNC(=O)CC1CCCCN1S(=O)(=O)c1ccc(Cl)cc1 (centres undefined)	nt	i
C=CCN1CC(c2nc3ccccc3n2Cc2c(F)cccc2Cl)CC1=O (centres undefined)	nt	i
Cc1ccc(SCCCC(=O)Nc2nnc(-c3ccn(C(C)C)n3)o2)cc1	i	i
O=C(Nc1ccc2ncsc2c1)c1ccc(C(=O)c2ccccc2)cc1	i	i
Cn1c(=O)c2c(nc3n(CCN4CCOCC4)c(-c4ccccc4)cn23)n(C)c1=O	nt	+
Cc1ccc(C)c(S(=O)(=O)N2CCN(c3ccc4nnc(-c5ccco5)n4n3)CC2)c1	i	i
SMILES	GIRK2 act	AMPAR-TARP mod
Cn1c(=O)c2c(ncn2CC(=O)NCc2ccccc2)n(C)c1=O	nt	+
CCOc1ccccc1NC(=O)C(=O)NCC(c1cccn1C)N1CCc2ccccc2C1 (centres undefined)	i	i
CC1(C)CC(=O)C2=C(C1)NC1=C(C(=O)c3ccccc31)C2c1ccc(C(F)(F)F)cc1 (centres undefined)	nt	+
CCN(CC)S(=O)(=O)c1ccc(C(=O)Nc2nnc(-c3cc(C)n(C)n3)o2)cc1	i	+
O=C(CC1CCCCN1S(=O)(=O)c1ccccc1)NCCC1=CCCCC1 (centres undefined)	i	+
COc1ccccc1C1C=C(c2ccc(Cl)cc2)Nc2nc(NS(C)(=O)=O)nn21 (centres undefined)	nt	i
COC(=O)CN1CCN(c2nc3c(c(=O)[nH]c(=O)n3C)n2CCc2ccccc2)CC1	nt	i
O=C(COc1ccccc1)N1CCC(Cn2cccn2)CC1	i	i
O=C(OCN1C(=O)c2ccccc2C1=O)C1CCCCC1	nt	i
CSc1ccccc1NC(=O)C(=O)NCC1CCN(C2CCCC2)CC1	i	+
CCCCN1CC(c2nc3ccccc3n2CCOc2cccc(OC)c2)CC1=O (centres undefined)	nt	i
O=C(NCCc1csc2nc(-c3cccs3)nn12)Nc1c(F)cccc1F	i	i
COc1ccc(CCC(=O)NCC(O)c2ccc(C(F)(F)F)cc2)cc1 (centres undefined)	i	nt
O=C(Nc1ccc(F)c(F)c1)c1sccc1S(=O)(=O)N1CCN(c2ccccc2)CC1	i	+
CN1CCOc2ccc(NS(=O)(=O)c3ccc(-c4ccccc4)cc3)cc2C1=O	nt	i
CC(C)Cn1c(=O)c2c(nc3n2CCCN3c2ccc(Oc3ccccc3)cc2)n(C)c1=O	nt	i
CC(=O)NS(=O)(=O)c1ccc(NC(=O)c2csc(-c3cnccn3)n2)cc1	i	+
CC(=O)OCCN1C(=O)c2cccc3c(N4CCCCC4)ccc(c23)C1=O	nt	+
O=C(Nc1nnc(Cc2cccs2)o1)c1ccccc1	i	i
O=C(c1cc(=O)c2ccccc2o1)N(C(=O)N1CCCCC1)c1ccc(Cl)cc1	nt	+
COc1ccc(Br)cc1S(=O)(=O)Nc1cc(Cl)ccc1O	i	+
COc1ccc(C)cc1N1CCn2c1nc1c2c(=O)n(Cc2ccc(F)cc2)c(=O)n1C	nt	i
O=C(NCCCn1cccc1)c1cc(-c2ccccc2)n[nH]1	i	i
COCCNC(=O)NCC1(c2cccs2)CC1	i	+
CCOCCn1c(-n2nc(C)cc2C)nc2c1c(=O)n(Cc1cccc(C)c1)c(=O)n2C	i	+
SMILES	GIRK2 act	AMPAR-TARP mod
COc1ccc(C)cc1NC(=O)C(=O)NCCCc1ccccc1	nt	i
Cc1cc(C)n(CC(=O)Nc2ccccc2F)c(=O)c1-c1nc(-c2ccc(Cl)cc2)no1	i	i
Cc1cnn(C)c1C(=O)Nc1nnc(-c2ccnn2C)o1	i	i
O=[N+]([O-])c1ccc(Nc2ccc(S(=O)(=O)Nc3nccs3)cc2)c([N+](=O)[O-])c1	14%*[18.8 µM]	i
Cc1ccc(CN2C(=O)NC3(CCN(C(=O)Nc4ccc(F)c(Cl)c4)CC3)C2=O)cc1	i	+
Cc1[nH]c2ccccc2c1C(=O)C(=O)Nc1nn(C)c2c1C(c1cccs1)CC(=O)N2 (centres undefined)	i	i
COc1ccc(C)cc1S(=O)(=O)N1CCN(c2ccc(-c3ccccc3)nn2)CC1	i	i
COc1ccc(Br)c(C(=O)Nc2ccc3c(c2)N(C(=O)C2CCCC2)CC3)c1	i	i
COc1cc(C)c(Cl)cc1S(=O)(=O)NC(C)(C)C	nt	i
CC(=O)NCCc1nc2ccccc2n1Cc1c(C)cc(C)cc1C	i	i
COc1ccc(C)cc1S(=O)(=O)N1CC(C)CC(C)C1 (centres undefined)	nt	i
Cc1ccc(-c2ccc(SCC(=O)NC3CCCCC3)nn2)c(C)c1	i	+
O=C1CC(NC(=O)c2cc(C3CC3)on2)CN1 (centres undefined)	i	nt
COc1ccc(C(CNC(=O)C(=O)Nc2ccccc2[N+](=O)[O-])N2CCOCC2)cc1 (centres undefined)	i	nt
O=C1/C(=C/c2ccc(Cl)c(Cl)c2)Oc2cc(O)ccc21	nt	i
COCCn1c(SCC(=O)N2CCCC2)nnc1-c1cn(C)nc1OC	i	i
